Our source for the Percent Effect values is ChEMBL document CHEMBL3988442, “University of Dundee, Small-Polar-MMV Screening Library” (2021).

What all share (set-up): scale not given: direction of the effect not stated beside the values
For assay [1], the target named is Protein translocase subunit SecA (Escherichia coli (strain K12)) (UniProt P10408). As to the kind of experiment: Assay to Identify E. coli SecA ATPase Inhibitors. In kind it is functional. The following applies: 30 µM.
In assay [2] the target is T1, Ubiquitin-activating enzyme e1, putative (Leishmania donovani (strain BPK282A1)) (UniProt E9BSI1).
T1 sequence (whole entry): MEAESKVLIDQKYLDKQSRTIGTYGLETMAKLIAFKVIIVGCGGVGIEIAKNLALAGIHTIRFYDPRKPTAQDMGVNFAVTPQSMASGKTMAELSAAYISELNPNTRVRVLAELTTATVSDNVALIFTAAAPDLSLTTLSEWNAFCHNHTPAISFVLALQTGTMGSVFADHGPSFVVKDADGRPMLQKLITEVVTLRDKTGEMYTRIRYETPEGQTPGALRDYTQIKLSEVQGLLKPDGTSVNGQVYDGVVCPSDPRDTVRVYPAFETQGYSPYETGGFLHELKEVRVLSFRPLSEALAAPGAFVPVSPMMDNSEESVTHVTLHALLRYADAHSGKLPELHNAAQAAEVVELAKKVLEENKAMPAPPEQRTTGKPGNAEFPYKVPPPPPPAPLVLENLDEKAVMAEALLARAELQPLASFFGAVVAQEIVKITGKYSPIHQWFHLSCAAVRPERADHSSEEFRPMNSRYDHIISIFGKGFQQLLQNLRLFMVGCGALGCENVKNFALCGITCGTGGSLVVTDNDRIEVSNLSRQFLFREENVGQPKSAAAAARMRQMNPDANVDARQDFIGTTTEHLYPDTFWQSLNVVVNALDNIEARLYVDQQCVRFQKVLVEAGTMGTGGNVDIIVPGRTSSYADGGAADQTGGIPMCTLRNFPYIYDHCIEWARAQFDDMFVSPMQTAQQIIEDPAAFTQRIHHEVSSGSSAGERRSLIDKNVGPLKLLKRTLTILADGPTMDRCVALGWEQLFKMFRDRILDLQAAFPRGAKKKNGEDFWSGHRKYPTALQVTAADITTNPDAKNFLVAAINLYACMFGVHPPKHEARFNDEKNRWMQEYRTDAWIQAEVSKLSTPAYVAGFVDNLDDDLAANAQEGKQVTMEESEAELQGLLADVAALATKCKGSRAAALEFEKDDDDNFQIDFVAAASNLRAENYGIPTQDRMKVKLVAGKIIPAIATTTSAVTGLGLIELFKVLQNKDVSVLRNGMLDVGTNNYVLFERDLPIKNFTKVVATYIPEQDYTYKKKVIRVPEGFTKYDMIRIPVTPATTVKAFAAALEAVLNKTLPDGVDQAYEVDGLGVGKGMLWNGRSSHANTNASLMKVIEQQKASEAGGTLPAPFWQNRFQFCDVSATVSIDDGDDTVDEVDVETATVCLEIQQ
Nature of the assay: Leishmania donovani Ubiquitin Activating Enzyme (LdE1). In kind it is functional. To be noted: 30 µM.

Assay [3] concerns the target T2, Aspartate--tRNA(Asp/Asn) ligase (Mycobacterium tuberculosis (strain ATCC 25618 / H37Rv)) (UniProt P9WFW3). Further: in the data most compounds retested in dose-response had high values.
T2 sequence (whole entry): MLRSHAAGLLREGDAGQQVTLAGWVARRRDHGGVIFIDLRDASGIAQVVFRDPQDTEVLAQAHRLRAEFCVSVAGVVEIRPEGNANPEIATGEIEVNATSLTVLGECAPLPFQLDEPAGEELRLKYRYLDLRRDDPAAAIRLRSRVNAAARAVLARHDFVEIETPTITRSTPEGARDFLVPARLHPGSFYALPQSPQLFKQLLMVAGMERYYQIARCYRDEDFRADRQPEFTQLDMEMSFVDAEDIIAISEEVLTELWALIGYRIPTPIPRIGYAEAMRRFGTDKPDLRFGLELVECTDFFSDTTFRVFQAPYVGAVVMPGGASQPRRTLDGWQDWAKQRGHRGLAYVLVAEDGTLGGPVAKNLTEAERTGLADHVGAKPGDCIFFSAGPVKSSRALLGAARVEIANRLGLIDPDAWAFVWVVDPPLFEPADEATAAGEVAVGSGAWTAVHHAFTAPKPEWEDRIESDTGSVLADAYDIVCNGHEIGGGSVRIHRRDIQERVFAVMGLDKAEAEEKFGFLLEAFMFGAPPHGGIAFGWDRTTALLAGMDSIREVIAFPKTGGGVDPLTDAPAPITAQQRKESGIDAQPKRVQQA
As to the kind of experiment: Assay for Asp RNA synthetase-1 from Mycobacterium tuberculosis. In kind it is functional. The following applies: 30 µM.

Assay [4] concerns the target AMP-activated protein kinase, AMPK (Homo sapiens) (UniProt P54646+O43741+P54619+Q9UGJ0+Q9Y478+Q13131+Q9UGI9). As to the kind of experiment: AMP-dependent Kinase enzyme assay. An in vitro enzyme assay that detects ADP turnover that is directly proportional to AMPK activity. This uses naive AMPK that is activated during the assay with MK-8722. In kind it is functional. To be noted: 30 µM.

Assay [5] has as its target Sialic acid-binding Ig-like lectin 9 (Homo sapiens) (UniProt Q9Y336). Nature of the assay: Hs-Siglec9 ALPHAscreen SOP 20170721. To be noted: 10 µM.
The test system of a further assay is Trypanosoma cruzi. As to the kind of experiment: Trypanosoma cruzi phosphomannomutase and mannose-1-phosphate guanylyltransferase assay. Type of assay: functional. The following applies: 10 µM.
In assay [6] the target is T3, Arginase-2, mitochondrial (Homo sapiens) (UniProt P78540).
T3 sequence (whole entry): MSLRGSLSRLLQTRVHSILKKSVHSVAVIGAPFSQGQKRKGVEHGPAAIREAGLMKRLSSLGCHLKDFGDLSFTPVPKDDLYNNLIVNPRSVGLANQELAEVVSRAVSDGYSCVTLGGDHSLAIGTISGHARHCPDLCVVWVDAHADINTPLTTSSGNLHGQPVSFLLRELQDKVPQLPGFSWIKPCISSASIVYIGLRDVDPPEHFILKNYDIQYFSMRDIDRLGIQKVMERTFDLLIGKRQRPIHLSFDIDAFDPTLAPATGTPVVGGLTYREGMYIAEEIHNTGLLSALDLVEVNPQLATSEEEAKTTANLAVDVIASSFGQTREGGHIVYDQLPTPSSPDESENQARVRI
Nature of the assay: in vitro enzyme assay to detect the production of urea directly proportional to the activity of Arginase II. Further: in the data most compounds retested in dose-response had high values. In kind it is functional. The following applies: 33.3 µM.

The target of assay [7] is T4, Proteasome subunit beta (Trypanosoma cruzi) (UniProt O96673).
T4 sequence (whole entry): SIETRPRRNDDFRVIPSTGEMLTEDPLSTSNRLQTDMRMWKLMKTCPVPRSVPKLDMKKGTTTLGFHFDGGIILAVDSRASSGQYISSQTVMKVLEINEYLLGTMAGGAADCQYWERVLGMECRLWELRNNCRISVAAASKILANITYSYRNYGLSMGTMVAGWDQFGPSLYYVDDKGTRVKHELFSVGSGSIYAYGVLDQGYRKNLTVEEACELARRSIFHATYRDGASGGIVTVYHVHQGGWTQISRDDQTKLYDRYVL
As to the kind of experiment: Trypanosoma cruzi proteasome chymotrypsin-like activity (TcProtChymo) assay. Further: in the data most compounds retested in dose-response had high values. Type of assay: functional. The following applies: 9.37 µM.

The species entered for a further assay is Homo sapiens. Nature of the assay: To identify inhibition of the IFN signalling (Jak-Stat) pathway via expression of an eGFP reporter gene under the control of an IFN-stimulated response element (ISRE) containing MxA promoter. The following applies: 30 µM. In kind it is functional.
The target of assay [8] is Shiga toxin 2 (Escherichia coli O157:H7) (UniProt P09385+P09386). Nature of the assay: E. coli 0.157:H7 Shiga Toxin SOP - stx2 screening assay. In kind it is functional. To be noted: 30 µM.
For assay [9], the target named is T5, Tyrosyl-tRNA synthetase, putative (Trypanosoma cruzi (strain CL Brener)) (UniProt Q4DSP6).
T5 sequence (whole entry): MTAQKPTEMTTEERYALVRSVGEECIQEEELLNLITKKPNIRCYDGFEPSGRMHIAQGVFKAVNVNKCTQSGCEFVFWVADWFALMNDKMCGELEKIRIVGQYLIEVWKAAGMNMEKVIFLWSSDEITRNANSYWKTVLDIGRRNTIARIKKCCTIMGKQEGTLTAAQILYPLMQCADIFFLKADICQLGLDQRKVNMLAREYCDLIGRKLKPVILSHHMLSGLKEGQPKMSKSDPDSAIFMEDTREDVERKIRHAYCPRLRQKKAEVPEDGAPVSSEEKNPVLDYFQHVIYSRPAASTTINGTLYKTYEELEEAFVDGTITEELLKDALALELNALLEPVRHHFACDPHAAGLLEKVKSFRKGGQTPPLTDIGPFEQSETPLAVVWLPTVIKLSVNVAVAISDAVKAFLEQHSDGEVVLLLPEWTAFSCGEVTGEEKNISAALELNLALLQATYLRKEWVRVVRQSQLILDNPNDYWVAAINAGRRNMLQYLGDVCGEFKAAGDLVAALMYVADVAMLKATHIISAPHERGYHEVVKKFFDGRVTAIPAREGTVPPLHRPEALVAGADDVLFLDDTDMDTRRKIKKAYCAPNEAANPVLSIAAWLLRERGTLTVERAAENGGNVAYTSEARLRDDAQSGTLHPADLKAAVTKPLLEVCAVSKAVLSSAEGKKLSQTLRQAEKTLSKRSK
As to the kind of experiment: Trypanosoma cruzi tyrosyl tRNA synthetase (TcYRS) _High Tyrosine SOP. Further: in the data most compounds retested in dose-response had high values. In kind it is functional. To be noted: 30 µM.

In assay [10] the target is T5, Tyrosyl-tRNA synthetase, putative (Trypanosoma cruzi (strain CL Brener)). Nature of the assay: Trypanosoma cruzi tyrosyl tRNA synthetase (TcYRS) SOP. Type of assay: functional. The following applies: 30 µM.
In assay [11] the target is Chromo domain-containing protein 1 (Saccharomyces cerevisiae (strain ATCC 204508 / S288c) (Baker's yeast)) (UniProt P32657). Nature of the assay: ScCHD-1 Enzyme Inhibition Assay. Further: in the data most compounds retested in dose-response had high values. Type of assay: functional. The following applies: 30 µM.

For some of these results: Potency and affinity values are given separately.

Sequence of Protein translocase subunit SecA (Escherichia coli (strain K12)) (P10408 whole entry): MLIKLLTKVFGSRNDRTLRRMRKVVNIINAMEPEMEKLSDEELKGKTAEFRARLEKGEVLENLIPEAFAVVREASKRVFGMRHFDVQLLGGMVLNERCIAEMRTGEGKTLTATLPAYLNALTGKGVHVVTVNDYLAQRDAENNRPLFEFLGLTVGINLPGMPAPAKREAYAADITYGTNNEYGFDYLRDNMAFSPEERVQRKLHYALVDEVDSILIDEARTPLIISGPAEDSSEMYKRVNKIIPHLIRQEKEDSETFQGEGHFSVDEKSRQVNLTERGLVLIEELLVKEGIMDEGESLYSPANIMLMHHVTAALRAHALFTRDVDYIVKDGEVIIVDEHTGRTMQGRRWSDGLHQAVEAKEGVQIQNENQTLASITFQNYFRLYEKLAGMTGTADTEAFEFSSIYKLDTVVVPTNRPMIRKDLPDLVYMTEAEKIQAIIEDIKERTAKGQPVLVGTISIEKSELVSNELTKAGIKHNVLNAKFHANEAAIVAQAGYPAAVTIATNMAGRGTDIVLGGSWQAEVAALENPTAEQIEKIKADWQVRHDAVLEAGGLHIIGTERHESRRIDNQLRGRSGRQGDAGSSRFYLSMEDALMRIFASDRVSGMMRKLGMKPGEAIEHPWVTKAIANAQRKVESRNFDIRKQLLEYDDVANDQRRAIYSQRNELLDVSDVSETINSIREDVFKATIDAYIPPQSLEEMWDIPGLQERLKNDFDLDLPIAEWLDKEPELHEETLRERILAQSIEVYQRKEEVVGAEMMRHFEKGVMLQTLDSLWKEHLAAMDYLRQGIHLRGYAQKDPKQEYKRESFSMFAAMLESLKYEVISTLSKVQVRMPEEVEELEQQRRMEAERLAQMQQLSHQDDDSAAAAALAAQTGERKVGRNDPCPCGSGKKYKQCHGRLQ
Sequence of Sialic acid-binding Ig-like lectin 9 (Homo sapiens) (Q9Y336 whole entry): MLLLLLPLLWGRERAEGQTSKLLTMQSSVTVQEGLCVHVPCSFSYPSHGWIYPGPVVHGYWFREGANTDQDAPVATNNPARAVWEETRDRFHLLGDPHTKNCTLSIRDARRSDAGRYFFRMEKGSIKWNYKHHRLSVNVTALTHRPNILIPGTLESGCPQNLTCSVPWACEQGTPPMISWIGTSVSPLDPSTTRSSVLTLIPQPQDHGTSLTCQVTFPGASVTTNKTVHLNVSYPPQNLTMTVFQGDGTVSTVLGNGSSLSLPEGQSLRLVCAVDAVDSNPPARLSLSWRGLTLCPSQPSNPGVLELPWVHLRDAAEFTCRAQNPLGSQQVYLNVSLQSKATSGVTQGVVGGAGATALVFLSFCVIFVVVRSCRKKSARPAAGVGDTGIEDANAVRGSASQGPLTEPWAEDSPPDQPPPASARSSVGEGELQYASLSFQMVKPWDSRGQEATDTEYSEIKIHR
Sequence of Chromo domain-containing protein 1 (Saccharomyces cerevisiae (strain ATCC 204508 / S288c) (Baker's yeast)) (P32657 whole entry, the tested form may be a part): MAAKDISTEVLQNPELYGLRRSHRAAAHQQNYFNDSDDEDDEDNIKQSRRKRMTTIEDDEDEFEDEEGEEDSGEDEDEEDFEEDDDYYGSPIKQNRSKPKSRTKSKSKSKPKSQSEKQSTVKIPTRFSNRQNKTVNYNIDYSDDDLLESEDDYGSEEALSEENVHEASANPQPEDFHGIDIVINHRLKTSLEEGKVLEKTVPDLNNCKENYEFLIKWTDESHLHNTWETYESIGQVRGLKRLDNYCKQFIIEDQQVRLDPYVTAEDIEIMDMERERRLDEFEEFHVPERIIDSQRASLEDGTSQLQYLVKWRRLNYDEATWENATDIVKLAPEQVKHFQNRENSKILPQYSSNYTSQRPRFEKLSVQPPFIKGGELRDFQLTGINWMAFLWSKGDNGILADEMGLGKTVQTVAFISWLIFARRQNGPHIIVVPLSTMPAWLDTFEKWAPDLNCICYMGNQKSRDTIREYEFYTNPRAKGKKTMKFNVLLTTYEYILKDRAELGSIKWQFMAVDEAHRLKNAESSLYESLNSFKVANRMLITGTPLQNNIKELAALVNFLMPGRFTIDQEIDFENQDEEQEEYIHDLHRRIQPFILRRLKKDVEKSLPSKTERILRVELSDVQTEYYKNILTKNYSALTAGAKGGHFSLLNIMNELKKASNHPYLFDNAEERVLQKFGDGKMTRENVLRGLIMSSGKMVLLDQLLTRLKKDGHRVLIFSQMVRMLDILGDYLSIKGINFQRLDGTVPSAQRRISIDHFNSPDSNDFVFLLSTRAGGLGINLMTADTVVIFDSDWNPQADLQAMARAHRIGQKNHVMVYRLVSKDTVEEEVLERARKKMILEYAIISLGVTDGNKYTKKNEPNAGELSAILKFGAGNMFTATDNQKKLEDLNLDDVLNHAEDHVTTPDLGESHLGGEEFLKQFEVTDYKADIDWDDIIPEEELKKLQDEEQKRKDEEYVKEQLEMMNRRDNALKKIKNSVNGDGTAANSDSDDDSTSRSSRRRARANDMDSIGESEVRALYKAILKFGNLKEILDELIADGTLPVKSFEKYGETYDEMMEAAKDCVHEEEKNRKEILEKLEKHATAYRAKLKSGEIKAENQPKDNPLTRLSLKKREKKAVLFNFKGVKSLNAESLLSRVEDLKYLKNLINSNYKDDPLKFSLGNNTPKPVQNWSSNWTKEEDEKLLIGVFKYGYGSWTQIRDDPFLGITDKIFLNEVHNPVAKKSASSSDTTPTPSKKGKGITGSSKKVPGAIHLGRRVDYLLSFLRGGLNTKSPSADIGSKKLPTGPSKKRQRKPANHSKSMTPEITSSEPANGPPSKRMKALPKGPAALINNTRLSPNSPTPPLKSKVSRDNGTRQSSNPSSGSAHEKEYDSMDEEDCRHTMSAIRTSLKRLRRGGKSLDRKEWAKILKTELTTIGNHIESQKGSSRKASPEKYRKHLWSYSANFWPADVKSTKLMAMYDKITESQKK

As for `Cc1cc(CN2C[C@@H]3COC[C@]3(CNC(=O)c3ccno3)C2)no1`, the Percent Effect is -5.72% in [1]; 2.7% in assay [2]; 6.65% in [3]; 2.65% in assay [4]; 4.53% in [5]; 0.293% in the assay with Trypanosoma cruzi. The Percent Effect in assay [6] is 8.6%; in [7], 13.1%; in the assay listed under Homo sapiens it was -16.8%; in assay [8], -2.33%; in assay [9], 3.24%; in assay [10], 5.13%. For the same molecule, in [11], the Percent Effect stood at 1.22%.

For the molecule `O=C(Cc1csc(-c2ccco2)n1)N1CCN(CCO)CC1`, the Percent Effect was 0.294% in assay [1]; 1.27% in [2]; -0.16% in [3]; 8.43% in assay [4]; 2.75% in assay [5]; 0.308% in the assay with Trypanosoma cruzi. In addition, the Percent Effect was 8.39% in assay [6]; 5.49% in assay [7]; 11.1% in the assay filed under Homo sapiens; -23.6% in [8]; 3.12% in assay [9]; 5.06% in assay [10]. The Percent Effect in [11] was -4.16%.

Take `c1cncc(CO[C@H]2CO[C@@]3(CCN(Cc4ccoc4)C3)C2)c1`: the Percent Effect in assay [1] is -2.55%; in [2], -1.33%; in [3], -2.79%; in assay [4], 7.6%; in assay [5], 8.75%; with Trypanosoma cruzi it was -4.32%. The Percent Effect in assay [6] was -6.16%; in assay [7] it was 12.6%; in the assay filed under Homo sapiens, 2.27%; in assay [8] it was -19.8%; in assay [9] it was 2.12%; in assay [10], -2.56%. The Percent Effect in [11] turned out to be 1.04%.

Regarding `Cc1nnc([C@H]2CC[C@@H]3[C@@H](CCN3Cc3c(C)noc3C)O2)o1`, the Percent Effect in [1] is -0.00919%; in assay [2], 8%; in [3], 2.12%; in assay [4], 3.84%; in assay [5], -0.659%; with Trypanosoma cruzi, -5.79%. Also, the Percent Effect in assay [6] was -54.3%; in [7] it was 11.4%; in the assay filed under Homo sapiens, -18.2%; in assay [8] it was -1.17%; in assay [9], 6.25%; in assay [10] it was 22.5%. Besides, the Percent Effect in [11] is -6.76%.
